MsrA act: bovine MsrA enzyme activators, primary screen, biochemical, absorbance, HTS; Methionine sulfoxide reductase A (Bos taurus); purified bovine MsrA, absorbance read-out; activation, % at 10.6 µM; actives 0.3% (n = 360,000); in the data active = activation above about 7.5%;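 also: 0% = vehicle and 100% = reference activator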
NadD inh: inhibitors of S. aureus NadD, primary screen, biochemical, colorimetric, uHTS. actives 0.78% (n = 360,000). purified NadD enzyme, colorimetric absorbance read-out. inhibition, % at 20 µM; in the data active = inhibition above about 26%
MsrA inhibitor: bovine MsrA enzyme inhibitors, primary screen, biochemical, absorbance, HTS; Methionine sulfoxide reductase A (Bos taurus); actives 0.75% (n = 360,000); purified bovine MsrA, absorbance read-out; inhibition, % at 15.5 µM; in the data active = inhibition above about 4.5%;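 also: 0% = vehicle wells with enzyme and 100% = reference inhibitor wells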
rCAG binder: binders of r(CAG) RNA repeats, primary screen, biochemical, fluorescence; r(CAG) RNA repeat, TO-PRO-1 dye displacement fluorescence; inhibition, % at 3 µM; actives 1.3% (n = 370,000);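 active = inhibition above the plate cutoff, the mean of all test compounds on that plate plus 3 SD, cut at about 35% in these data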;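 also: 0% = DMSO alone and 100% = 100 µM mitoxantrone as full dye displacement; higher means more dye released from RNA so lower well fluorescence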
Pemphigus Ab inh: inhibitors of pemphigus antibody binding to DSG3, primary screen, biochemical, bead-based, flow cytometry, scFv-GFP; Desmoglein-3 (Homo sapiens), P32926; binding (percent of control), % at 10 µM; DSG3-coupled beads, scFv-anti-DSG3-GFP binding; active compounds read low; actives 0.48% (n = 310,000); AID 588358, 2011;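 active = binding more than 3 SD below its plate's average and above zero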;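 also: hits lower antibody fragment binding to DSG3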
Target sequence (P32926 whole entry, looked up, the tested form may be a part): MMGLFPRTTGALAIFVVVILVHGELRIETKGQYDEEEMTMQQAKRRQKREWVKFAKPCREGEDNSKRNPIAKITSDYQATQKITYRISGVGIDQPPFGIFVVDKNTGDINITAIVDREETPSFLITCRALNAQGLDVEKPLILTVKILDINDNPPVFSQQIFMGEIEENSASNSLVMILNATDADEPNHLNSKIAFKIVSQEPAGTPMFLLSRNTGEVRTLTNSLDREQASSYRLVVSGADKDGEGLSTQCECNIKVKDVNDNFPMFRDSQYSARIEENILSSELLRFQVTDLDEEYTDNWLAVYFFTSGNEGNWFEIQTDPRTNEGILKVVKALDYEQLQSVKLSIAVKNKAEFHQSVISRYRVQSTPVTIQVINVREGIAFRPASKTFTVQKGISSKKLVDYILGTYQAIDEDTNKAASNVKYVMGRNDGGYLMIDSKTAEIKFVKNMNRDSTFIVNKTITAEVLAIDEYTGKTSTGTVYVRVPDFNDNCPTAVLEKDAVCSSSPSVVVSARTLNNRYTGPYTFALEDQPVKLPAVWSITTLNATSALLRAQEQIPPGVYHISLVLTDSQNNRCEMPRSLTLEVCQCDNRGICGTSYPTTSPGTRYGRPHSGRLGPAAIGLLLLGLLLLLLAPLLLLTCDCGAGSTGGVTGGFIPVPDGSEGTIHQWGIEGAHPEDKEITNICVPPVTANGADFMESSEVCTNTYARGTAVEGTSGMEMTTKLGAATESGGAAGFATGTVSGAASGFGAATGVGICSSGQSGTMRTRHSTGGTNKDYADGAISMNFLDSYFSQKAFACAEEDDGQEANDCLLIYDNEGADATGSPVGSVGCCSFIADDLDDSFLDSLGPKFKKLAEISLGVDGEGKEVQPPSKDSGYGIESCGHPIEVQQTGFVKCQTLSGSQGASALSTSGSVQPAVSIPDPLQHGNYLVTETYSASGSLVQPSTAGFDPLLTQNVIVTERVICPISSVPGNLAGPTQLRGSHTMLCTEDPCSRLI
DAGLB inhibitor: DAGLB lipase inhibitors, primary screen, biochemical, fluorescence, HTS | inhibition, % at 5.17 µM | actives 0.059% (n = 340,000) | Diacylglycerol lipase-beta (Homo sapiens), Q8NCG7 | AID 504411, 2011 | HEK293T DAGLB membrane lysate, EnzChek fluorogenic substrate; in the data active = inhibition above about 34%;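 also: 0% = enzyme with vehicle and 100% = wells lacking enzyme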
rCAG binder conf: small molecules binding CAG repeat RNA – biochemical, fluorescence, confirmation. shares compounds with rCAG binder. r(CAG) RNA repeat, TO-PRO-1 dye displacement fluorescence. inhibition, % at 3 µM. actives 70% (n = 4,300). AID 652065, 2013;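 active = inhibition above a per-plate cutoff, the mean inhibition of sample wells plus 3 SD, cut at about 35% in these data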;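 also: loss of TO-PRO-1 fluorescence as compound displaces dye from 1x1 AA loop RNA; 0% = DMSO only wells and 100% = 100 µM mitoxantrone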
DNA CAG counter: displacement of TO-PRO-1 from CAG DNA duplex, counter-screen for rCAG RNA repeat binder project, biochemical, fluorescence, TO-PRO-1 dye, d(CAG) DNA oligo; shares compounds with rCAG binder; d(CAG) DNA oligo TO-PRO-1 dye displacement; inhibition, % at 3 µM; actives 94% (n = 4,300); AID 652068, 2013;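 active = inhibition above its plate's cutoff, the mean test-well inhibition plus 3 SD, cut at about 4.8% in these data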;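 also: 0% = DNA dye mix with DMSO and 100% = 100 µM mitoxantrone; hits displace the dye from DNA and so lower well fluorescence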
dCAG dye DR: inhibitors of DNA CAG/GTC TO-PRO-1 complex, dose response, counter-screen for rCAG RNA repeat binder project, biochemical, fluorescence, TO-PRO-1 dye; shares compounds with rCAG binder; DNA CAG/GTC duplex TO-PRO-1 dye displacement fluorescence; IC50, µM; actives 20% (n = 250); AID 686960, 2013; in the data active = IC50 below about 10 µM
* = called active by the depositor; i = inactive; x = not tested or not shown. Only some compounds are listed: those with a hit (about 3.2% of all), similar ones and a draw of the others.

SMILES	MsrA act	NadD inh	MsrA inhibitor	rCAG binder	Pemphigus Ab inh	DAGLB inhibitor	rCAG binder conf	DNA CAG counter	others
Cc1cc(NC(=O)CCc2c[nH]c3ccccc23)ccc1Oc1cccnc1	x	x	0.0	4.3	x	x	x	x
COc1cccc(CNC(=O)[C@H]2CCCN2C(=O)[C@H]2CCCN2C(=O)c2cccc(F)c2)c1	x	x	-0.6	0.4	x	x	x	x
Cc1onc(-c2c(Cl)cccc2Cl)c1C(=O)c1ccc(F)cc1	0.1	1.4	-0.3	-7.7	104.0	x	x	x
Cc1n[nH]c(=O)c2c(NC(=O)CSc3nn(-c4ccc(F)cc4)c(=S)s3)oc(C)c12	-0.2	8.7	1.4	39.7*	106.7	0.2	28.2	12.5*
CCOc1ccc(/C=C/c2[nH]c(=O)[nH]c(=O)c2[N+](=O)[O-])cc1	-3.8	0.4	0.1	38.7*	91.2	12.0	16.1	7.0*
COc1ccc([N+](=O)[O-])cc1NC(=S)NC(NC(=O)C(c1ccccc1)c1ccccc1)C(Cl)(Cl)Cl (stereo unspecified)	-2.3	25.9	1.1	46.9*	99.1	0.7	38.7*	23.4*
O=C(Nc1ccc(F)cc1)OC[C@@H]1CSCCS(=O)(=O)N1	x	x	1.0	0.6	x	x	x	x
CSc1nnc(NC(=O)c2nc(S(=O)(=O)Cc3cccc(C)c3)ncc2Cl)s1	-4.1	1.9	1.2	37.3*	121.2	5.7	25.3	4.5*
COc1cc(C2c3c([nH]c(=O)[nH]c3=O)Nc3ccc4ccccc4c32)ccc1O (stereo unspecified)	-4.2	4.4	1.4	42.8*	104.4	3.9	23.7	8.2*
COc1ccccc1-n1c(SCC(=O)O)nc2c(sc(=S)n2-c2ccc(Cl)c(C)c2)c1=O	-3.6	4.1	3.4	66.2*	102.9	8.8	59.6*	23.8*
CCOc1ccccc1NC(=O)CCN1CCN(S(=O)(=O)c2ccc(Br)cc2)CC1	-13.3	1.4	-2.0	36.0*	115.4	-6.6	2.5	0.7
CC(=O)OCCn1c([N+](=O)[O-])cnc1C=[N+]([O-])C1CCCCC1	-1.8	-3.2	2.2	0.4	109.5	0.0	x	x
CCCCNC(=O)c1nc(C2CCN(S(=O)(=O)c3ccc(F)c(F)c3)CC2)oc1-c1ccccc1	-6.5	-4.1	-0.2	0.4	x	x	x	x
COc1cccc(OCC(=O)NNC(=S)Nc2ccc(Cl)cc2Cl)c1	2.1	-3.2	0.8	56.8*	96.5	4.8	47.0*	14.8*
Cc1c(CC(=O)N[C@@H](C)C(=O)O)c(=O)oc2c(C)c3occ(-c4ccccc4)c3cc12	-8.9	2.1	1.5	38.1*	99.0	1.4	49.9*	15.0*
N#C/C(=C(/O)COC(=O)c1ccc(C#N)cc1)c1nc2ccccc2s1	-7.2	9.6	3.7	38.2*	99.2	6.5	39.9*	16.9*
O=C(CN1CCNCC1)N1CCOCC1	-2.8	-1.1	x	x	x	x	x	x
O=C(O)CC1(CC(=O)Nc2cc(C(F)(F)F)cc(C(F)(F)F)c2)CCCCC1	-2.3	-1.3	0.9	41.8*	89.7	x	24.3	4.8*
CCOC(=O)C1=C(c2ccccc2)N=c2s/c(=C\c3ccc(O)cc3)c(=O)n2C1c1cccs1 (stereo unspecified)	-2.7	34.6*	1.4	37.0*	119.5	-3.3	35.8*	19.9*
COc1ccccc1Nc1nc(-c2sc(NC(=O)c3ccccc3)nc2C)cs1	-3.3	29.2	1.7	19.2	102.9	3.9	x	x
Cc1noc(NS(=O)(=O)c2ccc(NC(=O)c3cc(=O)c4ccccc4o3)cc2)c1C	-3.4	-11.1	2.0	36.7*	93.5	4.2	12.7	1.5
CCCCCCCCSC1=CC(=O)C(OC)=C(OC)C1=O	-5.0	17.5	0.9	4.1	99.0	-8.2	x	x
COc1ccc(NC(=O)Cn2nnc(-c3ccccc3)c2COc2ccc(C(C)=O)cc2)cn1	-3.4	2.4	1.3	3.4	x	x	x	x
O=C(NCCc1ccccc1)OCc1cn(Cc2cccc(F)c2F)nn1	x	x	x	-2.2	x	x	x	x
C#CCN1C(=O)[C@@](O)(c2cccn2C)c2cc(F)ccc21	x	x	x	1.3	x	x	x	x
SMILES	MsrA act	NadD inh	MsrA inhibitor	rCAG binder	Pemphigus Ab inh	DAGLB inhibitor	rCAG binder conf	DNA CAG counter	others
CC1(C)CC(=O)C2=C(C1)NC1=C(C(=O)c3ccccc31)C2c1ccc(O)cc1 (stereo unspecified)	-2.9	1.2	0.8	5.5	96.4	22.4	x	x
COc1ccc(OC)c(/C=C2\Oc3cc(OCC(=O)N4CCC(C(=O)O)CC4)ccc3C2=O)c1	-1.1	3.3	3.7	37.9*	99.1	-0.8	41.6*	8.6*
CCOC(=O)C1=C(O)/C(=C/c2ccc(OCC(=O)O)c(OCC)c2)SC1=Nc1ccc(C)cc1	-4.4	9.8	4.5	44.7*	92.2	7.8	67.8*	24.6*
C/C(CC(=O)Nc1ccc(Cl)c(C(F)(F)F)c1)=N\NC(=O)c1ccccc1O	-5.5	-0.1	0.7	53.1*	99.1	4.2	9.3	3.8
CCc1ccc(N=C2NC(=O)/C(=C/c3ccc(OCC(=O)O)cc3)S2)cc1	-4.3	7.8	4.5	48.6*	121.5	5.8	40.3*	10.1*
N#Cc1c(SC(C(=O)O)c2ccccc2)nc2c(c1-c1cccs1)CCCC2 (stereo unspecified)	-3.2	8.1	2.0	67.2*	105.5	12.7	74.3*	28.2*	dCAG dye DR=i
C/C(=N\NC(=O)Cn1ccc(C(F)(F)F)n1)c1ccc(N2CCOCC2)cc1	-5.0	-8.8	2.8	-3.1	97.5	-5.5	x	x
NCCNc1ccc([N+](=O)[O-])cc1	-3.1	-8.2	1.3	1.7	97.7	-1.7	x	x
OC[C@@H]1CN(Cc2ccc(-c3ccccc3)cc2)C[C@H](n2cnc3c(NC4CCC4)ncnc32)O1	-2.0	-2.7	-1.5	6.4	x	x	x	x

Assay outcomes deposited in PubChem by several laboratories.
